# Assay outcomes from PubChem.
# PHOSPHO1 block: PubChem AID 1565; Phosphoethanolamine/phosphocholine phosphatase (Homo sapiens), Q8TCT1; inhibition, % at 13.3 µM; recombinant PHOSPHO1, absorbance phosphatase assay; actives 1.1% (n = 290,000); in the data active = inhibition above about 60%
# Target sequence (Q8TCT1 whole entry, looked up): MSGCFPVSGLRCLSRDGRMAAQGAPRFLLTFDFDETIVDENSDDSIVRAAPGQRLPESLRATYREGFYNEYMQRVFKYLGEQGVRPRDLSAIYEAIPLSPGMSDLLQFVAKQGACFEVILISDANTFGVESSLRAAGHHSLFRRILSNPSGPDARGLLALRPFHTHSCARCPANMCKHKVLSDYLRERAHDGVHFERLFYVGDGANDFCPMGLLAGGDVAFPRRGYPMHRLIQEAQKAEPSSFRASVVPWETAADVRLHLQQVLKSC
# MITF TRPM1 HTS: activators of MITF-driven TRPM1 promoter reporter, primary screen, cell-based, SK-MEL-5, luciferase, single point; activation, % at 12.5 µM; actives 0.75% (n = 300,000); AID 588334, 2011; SK-MEL-5 TRPM1-promoter luciferase, 24 h; % of positive control, neutral wells = 0;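 active = mean activation of at least 80% with every replicate also reaching 80%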;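 note: 0% = neutral control wells and 100% = parthenolide positive control wells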
# esBAF inh: Bmi1 luciferase reporter increase in mESCs, primary screen, esBAF inhibitor project, mouse ES cells, Bmi1 luciferase knock-in, single point; 24 h; 100% = twice the neutral-well signal; reporter increase, % at 12.5 µM; actives 2% (n = 350,000); in the data active = activation above about 40%;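 note: 0% = median of the plate's neutral control wells and 100% = double that signal; a rise in the Bmi1 reporter signal indicates esBAF inhibition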
# APOBEC3A inh: APOBEC3A ssDNA deaminase inhibitors, primary screen, selectivity assay for APOBEC3G inhibitor project, biochemical, FAM/TAMRA oligo cleavage fluorescence; recombinant A3A, FAM/TAMRA ssDNA deamination fluorescence; DNA dC->dU-editing enzyme APOBEC-3A (Homo sapiens), P31941; inhibition, % at 20 µM; actives 0.41% (n = 330,000); AID 493011, 2011;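 active = at least 40% inhibition at 20 µM here, with at most 30% in a related deaminase screen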;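 note: plate controls were A3A with DMSO for no effect and wells lacking A3A enzyme for full effect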
# Target sequence (P31941 whole entry, looked up): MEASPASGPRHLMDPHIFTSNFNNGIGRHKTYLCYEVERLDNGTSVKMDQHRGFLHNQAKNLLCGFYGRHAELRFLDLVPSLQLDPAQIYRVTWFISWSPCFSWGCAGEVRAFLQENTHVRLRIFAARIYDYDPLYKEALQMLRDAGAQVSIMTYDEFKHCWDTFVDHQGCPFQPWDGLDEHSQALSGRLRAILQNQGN
# Wnt act: Wnt/beta-catenin pathway activators, primary screen, cell-based, plate reader, single point | activation, % at 9.35 µM | actives 1.2% (n = 300,000) | AID 743398, 2014 | Wnt/beta-catenin reporter cell assay, activator; in the data active = activation above about 30%, passing the limit was not always enough;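 note: 0% = neutral control wells and 100% = positive control wells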
# APOBEC3G inh: APOBEC3G DNA deaminase inhibitors, primary screen, biochemical, fluorescence, single-stranded DNA substrate, uHTS. recombinant A3G, ssDNA deamination FAM/TAMRA fluorescence. inhibition, % at 20 µM. AID 493012, 2011. actives 0.28% (n = 330,000);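 active = inhibition of at least 40% at 20 µM, with no more than 30% in the related APOBEC3A deaminase screen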;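 note: plate controls were DMSO wells with A3G for no effect and wells lacking A3G enzyme for full effect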
# APOBEC3A confirm: APOBEC3A deaminase inhibitors, retest, confirmation, selectivity assay for APOBEC3G inhibitor project, biochemical, single concentration, fluorescence readout; inhibition, % at 20 µM; recombinant A3A, ssDNA deaminase UDG fluorescence assay; shares compounds with APOBEC3A inh; actives 63% (n = 1,400);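 active = inhibition reaching a set limit, 80% of the first screen's cutoff, at 20 µM in any replicate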;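 note: plate controls were DMSO wells with A3A for no effect and wells lacking A3A enzyme for full effect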
# UDG A3A counter: E. coli UDG inhibitors, confirmation, counter-screen for APOBEC3A inhibitor project, biochemical, single concentration, fluorescence, FAM/TAMRA oligo. shares compounds with APOBEC3A inh. UDG counterscreen, FAM/TAMRA uracil oligo fluorescence. inhibition, % at 20 µM. 1,000 tested, under 10 active. AID 504714, 2011; call rule not given here
# The depositor's hits bear a star; · = not tested or not shown. Hits are enriched below; roughly 3.6% of the tested compounds scored in any of these assays.
SMILES,PHOSPHO1 block,MITF TRPM1 HTS,esBAF inh,APOBEC3A inh,Wnt act,APOBEC3G inh,APOBEC3A confirm,UDG A3A counter
Clc1ccc(Sc2oc(/C=N/n3cnnc3)cc2Br)cc1,84.3*,-0.2,-6.1,43.3*,0.4,24.9,72.2*,-4.5
CC1(C)CC(=O)C(C(=O)C2CCN(S(=O)(=O)c3ccccc3)CC2)C(=O)C1,28.3,-10.4,·,47.0*,0.5,-7.4,-5.4,0.8
CCN1/C(=C/c2ccc3cccc(C)c3[n+]2CC)Sc2ccccc21,-17.6,-71.4,·,69.9*,·,23.6,85.5*,5.0
CCc1ccc(NS(=O)(=O)c2ccc(C)c(C(=O)N3CCOCC3)c2)cc1,17.4,8.5,·,74.5*,0.0,14.8,90.7*,-5.2
CO[C@H]1CN(C)C(=O)c2cc(NC(=O)NC(C)C)ccc2OC[C@H](C)NC[C@@H]1C,·,·,-0.7,·,·,·,·,·
C[C@@H]1CN([C@H](C)CO)C(=O)c2cc(NC(=O)Cc3ccccc3)ccc2O[C@@H](C)CCCCO[C@@H]1CN(C)Cc1ccc(C(F)(F)F)cc1,·,·,2.4,·,·,·,·,·
CCNC(=O)[C@@H]1[C@@H](CO)[C@@H]2Cn3c(ccc(-c4ccc(F)cc4)c3=O)[C@H]1N2Cc1ccccc1F,·,·,3.9,·,·,·,·,·
C[C@H]1CN([C@@H](C)CO)C(=O)CCCn2cc(nn2)CO[C@H]1CN(C)S(=O)(=O)c1ccccc1F,·,·,3.2,·,·,·,·,·
CC(OC(=O)/C(C#N)=C/c1ccc(N(C)C)cc1)C(=O)N(C)c1ccccc1 (stereo not drawn),·,8.6,16.6,-2.4,1.4,-8.4,·,·
COc1ccccc1C(=O)N1C[C@H]2[C@@H](c3ccccc31)[C@@H](CO)N2C(=O)C1CCOCC1,·,·,-1.2,·,·,·,·,·
COc1cc(C(=O)NCc2ccco2)c(Br)c(OC)c1OC,31.4,-7.1,-12.6,51.1*,·,-2.7,-9.3,-2.9
COc1cc(OC)cc(C(=O)OCC(=O)Nc2cccc(S(=O)(=O)NC3=NCCCCC3)c2)c1,·,0.1,11.0,88.4*,-3.2,-1.1,-4.1,2.1
Clc1ccc(-c2cn3cccnc3n2)cc1,2.5,28.8,·,-0.5,·,-2.7,·,·
COc1cc(C(=O)N=c2sccn2C)c([N+](=O)[O-])cc1OC,-0.6,4.2,-8.0,53.4*,-6.4,9.8,5.8,·
COc1ccc(NC(=O)N(C)C[C@H]2OCCCC[C@@H](C)Oc3ccc(NC(=O)C4CCCCC4)cc3C(=O)N([C@H](C)CO)C[C@@H]2C)cc1,·,·,-3.0,·,·,·,·,·
COC1CCN(C(=O)c2cc(COc3cc(C)ccc3C)on2)CC1,·,·,28.7,·,13.8,·,·,·
COCC#Cc1cnc2c(c1)C(=O)N([C@@H](C)CO)C[C@@H](C)[C@@H](CN(C)S(C)(=O)=O)O2,·,·,-11.8,·,·,·,·,·
Cc1ccc(C(OCC(C)(C)C[N+](C)(C)C)c2ccccc2)cc1 (stereo not drawn),-5.3,-0.5,·,65.4*,-1.1,25.8,76.3*,-0.5
Cc1[nH]n(-c2cccc(Cl)c2)c(=O)c1C=NC12CN3CN(CN(C3)C1)C2,16.2,8.1,-0.6,-4.2,·,-8.5,·,·
N/C(=N\OC(=O)c1cccs1)c1ccccc1,-14.4,19.0,18.4,3.9,14.5,2.0,·,·
